A short description of experiment [1]: Caspase-3/7 induction in HepG2 cells by small molecules, qHTS assay (AID 1346978). Further: nearly all actives have a fitted effect of over 15% in size. Further: potency means the concentration at half of the fitted maximal effect. The method, boiled down:
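Wild-type HepG2 cells, 2,000/well, settled 5 hr at 37 C and 5% CO2, then compound-treated for 17 hr; caspase-3/7 activity read by luminescent Caspase-Glo 3/7 after 30 min at room temperature.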
(In qHTS, concentration-response curves come from the screen itself.)

The nature of experiment [2]: Caspase-3/7 induction in CHO-K1 cells by small molecules, qHTS cell viability counter screen (AID 1346979). Further: nearly all actives have a fitted effect of over 35% in size. Further: potency means the concentration at half of the fitted maximal effect. The procedure, abridged: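 Following a 5hr settling period, CHO-K1 cells at 1,500 per well received DMSO-dissolved compounds. Cell viability was quantified 16hr later by CellTiter-Fluor fluorescence, measured after 1hr with reagent at 37C.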
Experiment [3] is described as follows: Caspase-3/7 induction in CHO-K1 cells by small molecules, qHTS assay (AID 1346980). Further: nearly all actives have a fitted effect of over 15% in size. The method, boiled down:
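Wild-type CHO-K1 cells exposed to compounds for 17hr at 37 C, 5% CO2. Caspase-3/7 activity then measured by Caspase-Glo 3/7 luminescence after 30min at room temperature.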

Experiment [4] deals with Nuclear receptor subfamily 1 group I member 2 (Homo sapiens) (UniProt O75469). Briefly: Human pregnane X receptor (PXR) small molecule agonists, qHTS assay (AID 1346982). Further: nearly all actives have a fitted effect of over 35% in size. Further: potency means the concentration at half of the fitted maximal effect. The method, boiled down: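 After plating in 5% charcoal-stripped FBS and a 5 hr rest, PXR-Luc HepG2 cells received compounds in DMSO. Following 24 hr at 37 C, ONE-Glo was added and light output read.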
Sequence of Nuclear receptor subfamily 1 group I member 2 (Homo sapiens) (O75469 whole entry, looked up): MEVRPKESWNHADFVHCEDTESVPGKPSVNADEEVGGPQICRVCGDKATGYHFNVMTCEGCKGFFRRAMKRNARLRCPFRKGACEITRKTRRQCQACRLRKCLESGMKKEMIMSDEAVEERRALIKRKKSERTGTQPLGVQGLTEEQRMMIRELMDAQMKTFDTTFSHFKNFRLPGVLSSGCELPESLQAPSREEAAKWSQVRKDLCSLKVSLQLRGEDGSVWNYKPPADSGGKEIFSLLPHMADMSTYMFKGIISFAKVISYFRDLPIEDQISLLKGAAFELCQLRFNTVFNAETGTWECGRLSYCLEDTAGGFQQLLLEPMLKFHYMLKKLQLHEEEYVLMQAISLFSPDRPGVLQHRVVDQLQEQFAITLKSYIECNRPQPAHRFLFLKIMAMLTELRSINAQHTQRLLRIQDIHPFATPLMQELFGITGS

Experiment [5] has as its target Nuclear receptor subfamily 1 group I member 2 (Rattus norvegicus) (UniProt Q9R1A7). Briefly: Rat pregnane X receptor (rPXR) activation by small molecules, qHTS assay (AID 1346983). Further: nearly all actives have a fitted effect of over 20% in size. The settings on record: rPXR luciferase reporter cells, One-Glo luminescence, 24 h; max activation: stronger effect = higher value. The procedure, abridged: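 Cell-based rPXR activation assay: rPXR cells, 2,000 per well, rested 5hr at 37 C, then exposed to compounds in DMSO for 24 hr at 37 C. Luciferase activity read by One-Glo luminescence after 30 min at room temperature.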

Experiment [6] addresses Nuclear receptor subfamily 1 group I member 2 (Homo sapiens) (UniProt O75469). Briefly: CYP3A4 induction through human pregnane X receptor (PXR) by small molecules, qHTS assay (AID 1346984). Further: nearly all actives have a fitted effect of over 40% in size. Further: potency means the concentration at half of the fitted maximal effect. The method, boiled down:
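Human PXR activation is tracked via CYP3A4 promoter-luciferase in DPX-2 (HepG2) cells. Compounds treat cells for 24hr at 37C, and luminescence is read after One-Glo.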

Experiment [7] has the same target. Briefly: Human pregnane X receptor (PXR) activation by small molecules, qHTS assay (AID 1346985). Further: nearly all actives have a fitted effect of over 40% in size. Further: potency means the concentration at half of the fitted maximal effect. The procedure, abridged:
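DPX-2 cells (HepG2 co-transfected with a PXR response element and a CYP3A4-promoter luciferase construct) were seeded at 2,000 per well, rested 5 hr at 37C, then exposed to DMSO-dissolved compounds for 24 hr. Activation was read as luciferase luminescence.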

Experiment [8] is described as follows: Caspase-3/7 induction in HepG2 cells by small molecules, qHTS cell viability counter screen (AID 1346981). Further: series mostly up to about 92 µM; nearly all actives have a fitted effect of over 30% in size. The procedure, abridged:
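The parent HepG2 line is plated at 2,000 cells per well and rested 5 hr before compound pinning from DMSO stocks. Following a 16-hr treatment at 37 C, a fluorogenic live-cell substrate (CellTiter-Fluor) reports viability after 1 hr.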

Experiment [9] concerns the target Cytochrome P450 2D6 (Homo sapiens) (UniProt P10635). Briefly: Cytochrome P450 Family 2 Subfamily D Member 6 (CYP2D6) small molecule antagonists: luciferase reporter qHTS assay (AID 1671196). Further: nearly all actives have a fitted effect of over 50% in size. Further: potency means the concentration at half of the fitted maximal effect. On activity change, negative = inhibition: series mostly up to about 120 µM. The procedure, abridged: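 Quantitative HTS of Tox21 chemicals against CYP2D6 using a luminescent proluciferin substrate. After NADPH addition, 1 h room-temperature reaction; luminescence recorded 20 min post detection reagent.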

Experiment [10] in a line: Human pregnane X receptor (PXR) small molecule agonists, qHTS cell viability counter screen (AID 1346977). Further: nearly all actives have a fitted effect of over 50% in size. Further: potency means the concentration at half of the fitted maximal effect. The procedure, abridged: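 In each well, the PXR reporter HepG2 line was checked for viability: CellTiter-Fluor reagent added 23hr post-dosing, fluorescence read after 1hr incubation at 37C.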

The structures appear in SMILES notation. Values without a mark were called inactive. Results filed as inconclusive are left out. Active and inactive are the calls of the source. The call rests on the fitted dose curve; in most records, active means well fitted curve in the direction sought with a large enough effect in the repeat runs; inconclusive means weak or mixed curves; inactive means no such curve, though single readings can be large; an effect the other way counts as inactive or inconclusive.

These results are taken from PubChem BioAssay (Tox21).
On the % scale 0 is the no-effect control and ±100 the full control effect.

Sequence of Cytochrome P450 2D6 (Homo sapiens) (P10635 whole entry, looked up): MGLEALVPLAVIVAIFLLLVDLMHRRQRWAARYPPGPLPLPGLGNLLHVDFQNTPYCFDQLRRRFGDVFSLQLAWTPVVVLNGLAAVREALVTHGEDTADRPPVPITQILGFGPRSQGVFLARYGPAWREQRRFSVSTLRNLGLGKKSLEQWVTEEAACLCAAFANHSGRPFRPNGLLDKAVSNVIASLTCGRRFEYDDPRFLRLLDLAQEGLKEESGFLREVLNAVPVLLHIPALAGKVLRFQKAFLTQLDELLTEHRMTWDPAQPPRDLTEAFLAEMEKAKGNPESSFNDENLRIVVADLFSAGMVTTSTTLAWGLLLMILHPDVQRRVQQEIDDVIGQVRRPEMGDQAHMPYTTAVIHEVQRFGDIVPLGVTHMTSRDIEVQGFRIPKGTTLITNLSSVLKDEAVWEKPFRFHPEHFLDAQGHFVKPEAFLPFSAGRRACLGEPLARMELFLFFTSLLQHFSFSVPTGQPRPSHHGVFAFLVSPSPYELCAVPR
Sequence of Nuclear receptor subfamily 1 group I member 2 (Rattus norvegicus) (Q9R1A7 whole entry, looked up): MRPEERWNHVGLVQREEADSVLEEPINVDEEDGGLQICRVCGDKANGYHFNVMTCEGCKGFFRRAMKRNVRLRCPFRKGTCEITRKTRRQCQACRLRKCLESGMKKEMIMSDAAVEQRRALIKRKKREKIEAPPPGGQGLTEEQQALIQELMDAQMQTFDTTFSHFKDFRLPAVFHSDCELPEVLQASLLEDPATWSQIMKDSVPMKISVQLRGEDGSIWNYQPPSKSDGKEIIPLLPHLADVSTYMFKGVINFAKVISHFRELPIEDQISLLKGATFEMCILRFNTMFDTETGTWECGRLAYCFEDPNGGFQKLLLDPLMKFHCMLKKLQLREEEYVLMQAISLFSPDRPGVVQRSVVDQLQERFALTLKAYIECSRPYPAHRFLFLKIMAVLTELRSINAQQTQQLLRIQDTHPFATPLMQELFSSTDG

With `O=C(O)[C@@H]1CSCN1`, the Potency entry in experiment [1], in experiment [2], in experiment [4], in experiment [6] and in experiment [7] was “inactive” throughout. Besides, in experiment [3], the call was inactive. Further, the max activation in experiment [5] was 0.44%.
Take `NC(=O)NS(=O)(=O)c1ccc(Cl)cc1`: the Potency entry in experiment [1], in experiment [8], in experiment [4] and in experiment [9] was “inactive” each time.
In the case of `O=Cc1ccc(O)c(O)c1O`, the Potency entry in experiment [1] and in experiment [4] was “inactive” in each case. The molecule was called inactive in experiment [3].
Take `Cc1ccc([N+](=O)[O-])c(N)c1`: the Potency entry in experiment [1] and in experiment [9] was “inactive” each time. Further, the molecule was classed as inactive in experiment [3]. Besides, the Potency in [4] was 66.9 µM (active).
Consider `CN(CCCN1c2ccccc2CCc2ccccc21)CC(=O)c1ccc(Cl)cc1`, for which the Potency result in experiment [1] was “inactive”. In addition, the Potency was 18.8 µM (active) in experiment [4], 25.1 µM (active) in [6], 22.4 µM (active) in experiment [7] and 7.76 µM (active) in experiment [9].
In the case of `CN(C)CC[C@@H](c1ccc(Cl)cc1)c1ccccn1`, the Potency result in experiment [1] and in [2] was “inactive” throughout. In addition, the molecule was classed as inactive in experiment [3].
In the case of `CCCOc1ccc2c(c1)CC[C@@H]1[C@@H]2CC[C@]2(C)C(OC)CC[C@@H]12` (stereo not given in full), the Potency result in experiment [10] and in experiment [1] was “inactive” throughout. The result in experiment [3] was inactive. Also, the Potency in experiment [9] was 15.5 µM (active).
For `CCCCCCCCCCCCOCCOS(=O)(=O)O`, the Potency entry in experiment [10], in [1] and in experiment [8] was “inactive” in each case.
Regarding `Nc1ccc(Oc2ccc(N)c(N)c2)cc1`, the Potency entry in experiment [1] was “inactive”. In addition, the Potency in experiment [2] is 61.1 µM (active); in experiment [4] it was 19.3 µM (active); in experiment [9], 5.64 µM (active). Further, the outcome in [3] was inactive.
Regarding `CN(C)C(=O)NC1(c2ccccc2)CCN(CCC[C@]2(c3ccc(Cl)c(Cl)c3)CCCN(C(=O)c3ccccc3)C2)CC1`, in experiment [1], the caspase activation was 1.95% [at 19 µM]. For the same molecule, the activation in experiment [4] is -0.297% [at 19 µM]. The Potency in [9] was 3.79 µM (active).
As to `c1ccc(CN(CC2=NCCN2)c2ccccc2)cc1`, the Potency result in [1], in experiment [2], in experiment [8], in experiment [6] and in experiment [7] was “inactive” throughout. The outcome in [3] was inactive. Besides, the max activation in experiment [5] is -0.824%. The Potency in experiment [9] is 1.38 µM (active).
`CCCCCCCCCC#N`: the Potency entry in [1], in experiment [2], in [8] and in experiment [9] was “inactive” in each case. Besides, the result in [3] was inactive.
`CC1=C(O)C(=O)OC1C` (stereo not given): the Potency result in experiment [1], in [2], in experiment [8], in experiment [4] and in [9] was “inactive” throughout. The molecule was called inactive in [3].
Regarding `CC(C)C[C@H](NC(=O)OCC1c2ccccc2-c2ccccc21)C(=O)O`, the Potency result in [1], in experiment [2] and in [8] was “inactive” each time. Besides, in experiment [3], the molecule was called inactive.
Regarding `Cc1nc(N)nc(N)c1-c1ccc(Cl)c(Cl)c1`, the Potency entry in experiment [1], in [2], in [8] and in experiment [4] was “inactive” in each case. Further, the molecule was called inactive in experiment [3]. In [9], the Potency is 2.19 µM (active).
Turning to `CCCCOc1cc(C(=O)NCCN(CC)CC)c2ccccc2n1`, the Potency is 21.1 µM (active) in experiment [10] and 13.8 µM (active) in experiment [9]. Moreover, the Potency entry in experiment [1] was “inactive”. Besides, the outcome in [3] was inactive. In addition, in experiment [5], the max activation was -1.11%.
On to `OCC(CBr)(CBr)CBr`, for which the Potency result in experiment [10], in [2], in experiment [8] and in experiment [9] was “inactive” each time. Besides, the molecule was classed as inactive in experiment [3].
Regarding `COc1cc2c(cc1N)oc1ccccc12`, the Potency entry in [1] and in experiment [8] was “inactive” in each case. Also, the Potency in [4] is 27.9 µM (active); in experiment [9] it was 7.25 µM (active).
Turning to `CC(=O)N[C@@H](CC(C)C)C(=O)O`, the Potency entry in experiment [1] and in experiment [2] was “inactive” in each case. The call in experiment [3] was inactive.
For the molecule `CCOC(=O)COc1ccc2c(c1)CC(NCC(O)c1cccc(Cl)c1)CC2` (stereo not given), the Potency in experiment [1] was 48.9 µM (active); in experiment [9] it was 0.452 µM (active). The outcome in [3] was inactive. Moreover, the Potency entry in experiment [4] is “inactive”.
Consider `CN1CCN(C2=Nc3ccccc3Oc3ccc(Cl)cc32)CC1`, for which the Potency result in [1] and in experiment [7] was “inactive” throughout. For the same molecule, in [3], the outcome was inactive. For the same molecule, the max activation in [5] is -1.38%. In addition, the Potency in experiment [6] was 1.26 µM (active); in experiment [9], 4.9 µM (active).
For the molecule `CCN(CC)CCOc1ccc(Cc2ccccc2)cc1`, the Potency entry in [1], in experiment [2] and in [8] was “inactive” each time. In addition, the molecule was classed as inactive in [3]. The Potency in experiment [4] is 23.7 µM (active); in experiment [6], 11.2 µM (active); in experiment [7] it was 4.47 µM (active); in [9], 9.77 µM (active). For the same molecule, in experiment [5], the max activation was -17.9%.
For `CCCCNC(=S)NCCCC`, the Potency entry in [1] and in experiment [8] was “inactive” in each case. For the same molecule, the values for the Potency in experiment [4] and in [9] were 34.4 µM (active) and 1.42 µM (active), respectively.
In the case of `O=C(O)CN(CCN(CC(=O)O)CC(=O)O)CCN(CC(=O)O)CC(=O)O`, the caspase activation in experiment [1] was 0.916% [at 19 µM]. Moreover, the Potency in experiment [2] is 13 µM (active). Besides, the caspase-3/7 activation in experiment [3] is 5.14% [at 19 µM]. The activation in [4] is 8.36% [at 19 µM]. In addition, the activity change, negative = inhibition in [9] is -5.69% [at 23.6 µM].
Regarding `CCC(=O)c1ccc2c(c1)N(CCCN(C)C)c1ccccc1S2`, the Potency result in experiment [1], in [2] and in experiment [4] was “inactive” throughout. In addition, the Potency in [9] was 1.1 µM (active).
For the molecule `CNCCC(Oc1ccccc1OC)c1ccccc1` (stereo not given), the Potency result in [1], in [2] and in experiment [8] was “inactive” in each case. Moreover, in [9], the Potency is 0.977 µM (active).
Take `OCCN(CCO)c1ccccc1`: the Potency entry in experiment [10], in [1] and in [9] was “inactive” in each case.
On to `CCN(CCCc1ccccc1)CCCc1ccccc1`, for which the Potency entry in experiment [1], in experiment [2], in experiment [8], in [6] and in experiment [7] was “inactive” in each case. In addition, in experiment [3], the outcome was inactive. The max activation in experiment [5] is -0.276%. In addition, in experiment [9], the Potency was 0.871 µM (active).
Turning to `CC(C)CC(=O)OCc1ccccc1`, the Potency entry in experiment [1], in [2] and in experiment [9] was “inactive” in each case. For the same molecule, the outcome in experiment [3] was inactive.
In the case of `C/C(=N\O)[C@@H](C)NCC(C)(C)CN[C@H](C)/C(C)=N/O`, the Potency result in [1], in [2] and in [4] was “inactive” throughout. In experiment [3], the molecule was called inactive.
On to `C1CSCCS1`, for which the Potency entry in experiment [1] and in experiment [2] was “inactive” in each case. Further, in [4], the Potency is 27.1 µM (active).
`C=O`: the Potency result in [1], in experiment [2] and in [8] was “inactive” throughout. Further, the call in [3] was inactive. In experiment [5], the max activation is -2.05%.
With `Cc1nc(-c2ccccn2)ncc1C(=O)Nn1cc(C)c2cc(F)ccc21`, the Potency result in experiment [10], in experiment [1] and in [8] was “inactive” in each case. Also, the Potency in [4] was 4.86 µM (active); in [9], 44.8 µM (active).
